Laboratory results reported in PubChem BioAssay (Tox21).
Records with an inconclusive call do not appear. Calls of active or inactive are those of the source. Unless noted, calls follow the shape of the full dose curve.

What was measured:
[1] = Nuclear factor erythroid 2-related factor 2/antioxidant responsive element (Nrf2/ARE) small molecule agonists: qHTS cell viability counter screen in human keratinocytes (AID 1919968; active = well fitted curve in the direction sought with a large enough effect in the repeat runs; an effect the other way counts as inactive or inconclusive; also: nearly all actives have a fitted effect of over 55% in size; also: potency is read from the fitted curve at half-maximal effect)
In short: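 Cells of the KeratinoSens line were plated at 1,500 per well and left for 5 h before compound transfer from DMSO stocks. After a 23 h incubation (37 C, 5% CO2), CellTiter-Fluor was added. Signal was taken as fluorescence intensity 1 h later.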

[2] = Nuclear factor erythroid 2-related factor 2/antioxidant responsive element (Nrf2/ARE) small molecule agonists: luciferase reporter gene qHTS assay in human keratinocytes (AID 1919969); also: nearly all actives have a fitted effect of over 35% in size; also: potency is read from the fitted curve at half-maximal effect
[3] = target: KiSS-1 receptor (Homo sapiens) (UniProt Q969F8); assay: Human kisspeptin (KISS1R) small molecule agonists, calcium flux assay in KISS1R-HEK293 cells (AID 1920064; active = well fitted curve in the direction sought with a large enough effect in the repeat runs; an effect the other way counts as inactive or inconclusive)
Sequence of KiSS-1 receptor (Homo sapiens) (Q969F8 whole entry, looked up): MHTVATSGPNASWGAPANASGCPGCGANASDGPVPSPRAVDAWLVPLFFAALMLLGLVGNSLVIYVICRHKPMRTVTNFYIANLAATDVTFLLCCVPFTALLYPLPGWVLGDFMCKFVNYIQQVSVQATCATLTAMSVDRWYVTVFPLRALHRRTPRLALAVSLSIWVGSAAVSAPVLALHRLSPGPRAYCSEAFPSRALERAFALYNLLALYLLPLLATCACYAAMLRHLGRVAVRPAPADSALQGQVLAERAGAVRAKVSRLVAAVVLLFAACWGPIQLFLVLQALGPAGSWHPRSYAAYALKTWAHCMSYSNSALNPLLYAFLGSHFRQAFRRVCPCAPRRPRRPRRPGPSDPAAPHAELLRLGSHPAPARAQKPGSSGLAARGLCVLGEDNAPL
In short: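 Cell line: HEK293, stable human KISS1R. Dye loading 1 h at 37 C after 18 h culture. Read: kinetic fluorescence, 480/540 nm, 3 min at 1 s intervals.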

[4] = G protein-coupled receptor (GPCR) small molecule agonists, calcium flux assay: HEK293 wild type cell line counter screen (AID 1920065)
In short: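 Tox21 10K compounds, 15 concentrations each in triplicate, pin-transferred in DMSO onto dye-loaded cells; kinetic read at 480/540 nm for 3 min, 1 s intervals.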

[5] = p53 small molecule agonists, cell-based qHTS assay with human liver microsomes (AID 1963577)
In short: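 Compounds act here after metabolic activation: human liver microsomes and NADPH, both at 0.5 mg/mL final, were co-added to p53RE-bla cells. Incubation ran 16 h at 37 C, followed by LiveBLAzer detection.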

[6] = p53 small molecule agonists, cell-based qHTS assay with rat liver microsomes (AID 1963578)
In short: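 Read-out is beta-lactamase reporter fluorescence (LiveBLAzer, 2 h, room temperature, dark) in p53RE-bla cells treated 16 h at 37 C with compound, rat liver microsomes and NADPH, both 0.5 mg/mL final.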

[7] = p53 small molecule agonists, cell-based qHTS assay with human liver microsomes: qHTS cell viability counter screen (AID 1963579); also: nearly all actives have a fitted effect of over 45% in size; also: potency is read from the fitted curve at half-maximal effect
In short: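 Cells carrying the p53 response-element beta-lactamase reporter are treated for 16 h at 37 C with test compounds in the presence of human liver microsomes and NADPH (both 0.5 mg/mL final); ATP-based CellTiter-Glo luminescence then reports viability.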

[8] = p53 small molecule agonists, cell-based qHTS assay with rat liver microsomes: qHTS cell viability counter screen (AID 1963580); also: nearly all actives have a fitted effect of over 45% in size; also: potency is read from the fitted curve at half-maximal effect
In short: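 Cytotoxicity counter screen: intracellular ATP read by CellTiter-Glo luminescence in the p53 reporter wells. HCT-116 p53RE-bla cells were treated for 16 h at 37 C alongside rat liver microsomes and NADPH, each 0.5 mg/mL final.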

[9] = p53 small molecule agonists, cell-based qHTS assay: qHTS cell viability counter screen (AID 1963581); also: nearly all actives have a fitted effect of over 45% in size; also: potency is read from the fitted curve at half-maximal effect
In short: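 ATP content measured by luminescence in HCT-116 p53RE-bla cells treated 16 h at 37 C, same wells as the reporter screen.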

[10] = p53 small molecule agonists, cell-based qHTS assay (AID 1963582; active = well fitted activation curve with a large enough effect in the signal ratio in the repeat runs, not every such curve was filed as active; the % refers to the signal ratio; also: potency is read from the fitted curve at half-maximal effect)
In short: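 16 h compound exposure (37 C) of p53 response element–bla cells, preceded by 5 h recovery at 37 C/5% CO2; read-out via LiveBLAzer B/G FRET substrate, 2 h RT, fluorescence intensity.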

[11] = target: 5-hydroxytryptamine receptor 2A (Homo sapiens) (UniProt P28223); assay: 5-hydroxytryptamine receptor 2A (HTR2A) small molecule antagonists, cell-based qHTS assay (AID 1963586); also: nearly all actives have a fitted effect of over 45% in size
Sequence of 5-hydroxytryptamine receptor 2A (Homo sapiens) (P28223 whole entry, looked up): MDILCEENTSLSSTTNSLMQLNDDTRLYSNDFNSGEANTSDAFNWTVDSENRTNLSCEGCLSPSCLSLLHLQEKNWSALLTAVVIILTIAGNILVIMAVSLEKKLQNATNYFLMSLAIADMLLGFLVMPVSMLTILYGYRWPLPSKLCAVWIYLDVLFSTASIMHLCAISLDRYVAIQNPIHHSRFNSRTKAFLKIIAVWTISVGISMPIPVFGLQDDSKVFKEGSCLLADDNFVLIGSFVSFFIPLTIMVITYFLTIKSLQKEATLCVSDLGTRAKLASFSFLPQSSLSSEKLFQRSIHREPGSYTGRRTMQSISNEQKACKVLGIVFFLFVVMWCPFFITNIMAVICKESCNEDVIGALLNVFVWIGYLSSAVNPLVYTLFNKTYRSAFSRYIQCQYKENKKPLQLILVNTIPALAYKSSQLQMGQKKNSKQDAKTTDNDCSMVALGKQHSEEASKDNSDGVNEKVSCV
In short: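 CHO cells stably expressing human HTR2A were plated for 18 h at 37 C, then loaded with calcium dye for 1 h. Compounds were preincubated 5 min at room temperature before DOI (4 nM solution) was added. Kinetic fluorescence was read for 3 min.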

[12] = target: 5-hydroxytryptamine receptor 2A (Homo sapiens) (UniProt P28223); assay: 5-hydroxytryptamine receptor 2A (HTR2A) small molecule agonists, cell-based qHTS assay (AID 1963587); also: nearly all actives have a fitted effect of over 30% in size; also: potency is read from the fitted curve at half-maximal effect
In short: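 Kinetic calcium-flux fluorescence (2 min, 1 sec intervals) after compound addition in agonist mode. HTR2A-CHO cells were cultured 18 h, then dye-loaded 1 h at 37 C.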

[13] = target: Muscarinic acetylcholine receptor M1 (Homo sapiens) (UniProt P11229); assay: Cholinergic receptor muscarinic 1 (CHRM1) small molecule antagonists, cell-based qHTS assay (AID 1963588); also: nearly all actives have a fitted effect of over 40% in size; also: potency is read from the fitted curve at half-maximal effect
Sequence of Muscarinic acetylcholine receptor M1 (Homo sapiens) (P11229 whole entry, looked up): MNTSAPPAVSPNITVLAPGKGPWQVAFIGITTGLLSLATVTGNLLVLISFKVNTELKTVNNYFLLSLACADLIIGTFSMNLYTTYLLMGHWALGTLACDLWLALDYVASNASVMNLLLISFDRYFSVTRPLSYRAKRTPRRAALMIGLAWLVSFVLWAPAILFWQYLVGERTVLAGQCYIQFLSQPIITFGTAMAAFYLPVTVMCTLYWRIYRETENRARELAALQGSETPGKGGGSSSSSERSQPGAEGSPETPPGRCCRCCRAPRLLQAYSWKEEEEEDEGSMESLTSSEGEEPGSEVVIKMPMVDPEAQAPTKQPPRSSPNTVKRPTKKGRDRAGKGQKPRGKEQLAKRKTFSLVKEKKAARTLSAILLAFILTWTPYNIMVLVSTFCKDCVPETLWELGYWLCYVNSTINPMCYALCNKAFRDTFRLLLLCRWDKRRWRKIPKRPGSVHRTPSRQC
In short: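 Compounds were tested at 15 concentrations in three independent runs. Dye-loaded CHRM1-CHO cells were exposed 5 min at room temperature before stimulation by acetylcholine added at 50nM. Intracellular calcium was read kinetically on FDSS for 3 min.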

[14] = target: Muscarinic acetylcholine receptor M1 (Homo sapiens) (UniProt P11229); assay: Cholinergic receptor muscarinic 1 (CHRM1) small molecule agonists, cell-based qHTS assay (AID 1963589); also: nearly all actives have a fitted effect of over 35% in size
In short: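 Homogeneous fluorescence calcium flux, agonist mode. Human M1-expressing CHO cells; compound dosed at 15 concentrations, three independent runs; signal sampled every 1 sec.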

[15] = target: D(2) dopamine receptor (Homo sapiens) (UniProt P14416); assay: Dopamine D2 receptor (DRD2) small molecule agonists, cell-based qHTS assay (AID 1963594); also: nearly all actives have a fitted effect of over 35% in size
Sequence of D(2) dopamine receptor (Homo sapiens) (P14416 whole entry, looked up): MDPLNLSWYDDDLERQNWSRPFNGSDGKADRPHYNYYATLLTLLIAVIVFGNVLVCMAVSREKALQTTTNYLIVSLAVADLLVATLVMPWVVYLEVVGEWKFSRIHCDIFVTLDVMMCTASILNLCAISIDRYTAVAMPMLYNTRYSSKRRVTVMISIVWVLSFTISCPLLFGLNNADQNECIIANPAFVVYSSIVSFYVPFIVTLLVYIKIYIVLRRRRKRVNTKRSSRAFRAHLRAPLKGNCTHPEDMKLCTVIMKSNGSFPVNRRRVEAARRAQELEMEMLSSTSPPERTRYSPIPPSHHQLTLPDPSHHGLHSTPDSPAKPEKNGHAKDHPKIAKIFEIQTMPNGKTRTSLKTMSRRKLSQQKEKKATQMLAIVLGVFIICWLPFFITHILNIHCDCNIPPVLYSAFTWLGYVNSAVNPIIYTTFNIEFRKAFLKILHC
In short: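 cAMP accumulation in DRD2-HEK293 cells measured by HTRF after 1 h detection; compounds added 10 min before NKH477 (200nM […]) forskolin-analogue stimulation, 30 min at room temperature, with Ro20-1724 present at 0.1 mM final.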

[16] = cAMP Responsive Elements (CRE) small molecule agonists, cell-based qHTS assay (AID 1963590)
In short: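 HEK 293T cells stably bearing CRE-bla were plated at 2,000 cells per well and rested 18 h. Compounds, positive controls or DMSO were added for 3 h at 37 C. LiveBLAzer B/G substrate was then loaded for 2 h at room temperature.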

[17] = cAMP Responsive Elements (CRE) small molecule antagonists, cell-based qHTS assay (AID 1963591; active = well fitted inhibition curve with a large enough effect in the signal ratio in the repeat runs, not every such curve was filed as active; the % refers to the signal ratio)
In short: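 First, CRE-bla HEK293T cells settled 18 h at 37 C. Next, compound and 0.25 uM final NKH477 were applied for 3 h. Last, LiveBLAzer B/G substrate was loaded for 2 h at room temperature.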

[18] = target: Beta-2 adrenergic receptor (Homo sapiens) (UniProt P07550); assay: Adrenergic beta2 receptor (ADRB2) small molecule antagonists, cell-based qHTS assay (AID 1963592); also: series mostly up to about 92 µM; nearly all actives have a fitted effect of over 50% in size
Sequence of Beta-2 adrenergic receptor (Homo sapiens) (P07550 whole entry, looked up): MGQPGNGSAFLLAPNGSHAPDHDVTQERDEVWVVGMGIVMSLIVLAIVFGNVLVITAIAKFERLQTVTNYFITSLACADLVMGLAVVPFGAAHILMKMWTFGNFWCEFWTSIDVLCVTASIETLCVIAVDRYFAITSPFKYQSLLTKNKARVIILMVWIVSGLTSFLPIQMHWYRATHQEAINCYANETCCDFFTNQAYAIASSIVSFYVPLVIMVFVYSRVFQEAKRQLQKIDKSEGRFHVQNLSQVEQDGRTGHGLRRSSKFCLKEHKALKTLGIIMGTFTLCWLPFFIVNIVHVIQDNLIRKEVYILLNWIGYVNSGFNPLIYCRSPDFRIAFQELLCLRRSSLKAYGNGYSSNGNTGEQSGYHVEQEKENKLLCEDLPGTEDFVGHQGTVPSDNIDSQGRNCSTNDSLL
In short: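 Assay format: CHO-ADRB2 cells, 18-20hr seeding at 37C/5% CO2, then compound plus 1nM isoproterenol agonist mix for 0.5hr RT. Homogeneous time-resolved fluorescence cAMP detection after 1hr, expressed as 665/615 nm ratio.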

[19] = target: D(2) dopamine receptor (Homo sapiens) (UniProt P14416); assay: Dopamine D2 receptor (DRD2) small molecule antagonists, cell-based qHTS assay (AID 1963595; active = well fitted inhibition curve with a large enough effect in the signal ratio in the repeat runs, with a control signal flat; the % refers to the signal ratio; also: potency is read from the fitted curve at half-maximal effect)
In short: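 HEK293 cells stably expressing DRD2, preincubated with 0.1 mM Ro20-1724 and compounds 10 min, were stimulated with 200 nM NKH477 plus 12 nM quinpirole for 30 min at room temperature; cAMP measured by HTRF (665/620 nm).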

[20] = target: Beta-2 adrenergic receptor (Homo sapiens) (UniProt P07550); assay: Adrenergic beta2 receptor (ADRB2) small molecule agonists, cell-based qHTS assay (AID 1963593);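 also: CHO cells stably overexpressing human ADRB2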
In short: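 CHO cells stably over-expressing ADRB2 were plated overnight at 37C, then dosed with compounds plus a stimulation mix containing 100uM IBMX and 25uM Ro-20-1724 for 0.5hr at room temperature. cAMP was measured by HTRF competition, 1hr.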

Measured: Potency

CC(NCCC(c1ccccc1)c1ccccc1)c1ccccc1 (stereo unspecified)
active: [1] 26.6 µM | [12] 23.9 µM
inactive: [2] | [3] | [4] | [5] | [6] | [7] | [8] | [9] | [10] | [11] | [13] | [14] | [15]

CNC1CCCN(c2c(F)cc3c(=O)c(C(=O)O)cn(C4CC4)c3c2OC)C1 (stereo unspecified)
inactive: [1] | [2] | [4] | [7] | [8] | [9] | [11] | [12] | [13] | [16] | [17] | [18] | [19]

CCOC(C)OCC
inactive: [1] | [2] | [4] | [7] | [8] | [12] | [13] | [14] | [16] | [17] | [18] | [20] | [15] | [19]

CCCC(=O)OCCc1ccccc1
inactive: [1] | [2] | [3] | [4] | [5] | [6] | [7] | [8] | [10] | [11] | [13] | [16] | [17] | [18] | [15] | [19]

CC(=O)S[C@@H]1CC2=CC(=O)CC[C@]2(C)[C@H]2CC[C@@]3(C)[C@@H](CC[C@@]34CCC(=O)O4)[C@H]12
inactive: [1] | [3] | [4] | [5] | [6] | [7] | [8] | [9] | [18] | [15]
active: [2] 24.3 µM

COC1CCC=CO1 (stereo unspecified)
inactive: [1] | [2] | [4] | [7] | [8] | [9] | [11] | [12] | [13] | [16] | [17] | [19]

CCCCCCOC(=O)NC(=N)c1ccc(NCc2nc3cc(C(=O)N(CCC(=O)OCC)c4ccccn4)ccc3n2C)cc1
inactive: [1] | [2] | [3] | [4] | [5] | [6] | [7] | [8] | [12] | [13] | [14] | [18] | [20] | [15] | [19]

COc1ccc(OC)c(Cl)c1
inactive: [1] | [2] | [4] | [7] | [8] | [9] | [11] | [13] | [14] | [16] | [17] | [18] | [20] | [15] | [19]

NNC(=O)CCCCC(=O)NN
inactive: [1] | [2] | [4] | [7] | [8] | [9] | [11] | [12] | [14] | [16] | [17] | [18] | [20] | [15]

Cc1cc2c(C(C)C)c(O)c(O)c(C=O)c2c(O)c1-c1c(C)cc2c(C(C)C)c(O)c(O)c(C=O)c2c1O
active: [1] 10.6 µM | [7] 17.8 µM | [9] 11.2 µM
inactive: [2] | [3] | [4] | [5] | [6] | [14] | [18] | [15]

C[C@H](CCC(=O)O)[C@H]1CC[C@H]2[C@@H]3CC[C@@H]4C[C@H](O)CC[C@]4(C)[C@H]3C[C@H](O)[C@]12C
inactive: [1] | [2] | [3] | [4] | [5] | [6] | [7] | [8] | [9] | [10] | [11] | [12] | [18] | [15] | [19]

Cc1ccc(S(=O)(=O)C(I)I)cc1
inactive: [5] | [6] | [9] | [11] | [18] | [15]
active: [1] 27.3 µM | [2] 6.11 µM | [12] 54.9 µM | [13] 18.8 µM | [19] 30.6 µM

CC[N+](CC)(CC(=O)Nc1c(C)cccc1C)Cc1ccccc1 (tested in a mixture with another compound)
inactive: [1] | [2] | [4] | [7] | [8] | [9] | [12] | [13] | [14] | [16] | [15] | [19]

CC(=O)CCC1=C(C)CCCC1(C)C
inactive: [1] | [2] | [4] | [7] | [8] | [9] | [11] | [12] | [13] | [14] | [16] | [18] | [20] | [15] | [19]

COc1cccc2c1C(=O)c1c(O)c3c(c(O)c1C2=O)C[C@@](O)(C(=O)CO)C[C@@H]3O[C@H]1C[C@H](N)[C@H](O[C@@H]2CCCCO2)[C@H](C)O1
active: [1] 9.44 µM | [2] 2.66 µM | [8] 3.97 µM | [10] 1.78 µM | [12] 10.7 µM
inactive: [3] | [4] | [5] | [6] | [7] | [9] | [14] | [16] | [18]

CC(C)(C)c1ccc(OC2CCCCC2O)cc1 (stereo unspecified)
active: [2] 38.6 µM | [8] 1.62 µM | [12] 43.6 µM
inactive: [1] | [3] | [4] | [5] | [6] | [7] | [9] | [17] | [19]

CCO[Si](CCCSSSSCCC[Si](OCC)(OCC)OCC)(OCC)OCC
active: [1] 61.2 µM
inactive: [2] | [4] | [7] | [9] | [11] | [13] | [14] | [18] | [15] | [19]
